Assay outcomes (PubChem BioAssay)
IDE exosite inh: exo-site inhibitors of human IDE, primary screen, biochemical, fluorescence anisotropy, probe displacement | z-score at 20 µM | AID 1259349, 2017 | purified IDE, FL-6b probe fluorescence polarization; stronger effect = lower value | Insulin-degrading enzyme (Homo sapiens), P14735 | 6.3% of 17,000 active;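 active means z-score of -3 or lower, meaning strong loss of probe binding signal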;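 further: His-tagged human IDE residues 42-1019 made in E. coli with 30 nM FL-6b probe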
Target sequence (P14735 42-1019 limits assumed): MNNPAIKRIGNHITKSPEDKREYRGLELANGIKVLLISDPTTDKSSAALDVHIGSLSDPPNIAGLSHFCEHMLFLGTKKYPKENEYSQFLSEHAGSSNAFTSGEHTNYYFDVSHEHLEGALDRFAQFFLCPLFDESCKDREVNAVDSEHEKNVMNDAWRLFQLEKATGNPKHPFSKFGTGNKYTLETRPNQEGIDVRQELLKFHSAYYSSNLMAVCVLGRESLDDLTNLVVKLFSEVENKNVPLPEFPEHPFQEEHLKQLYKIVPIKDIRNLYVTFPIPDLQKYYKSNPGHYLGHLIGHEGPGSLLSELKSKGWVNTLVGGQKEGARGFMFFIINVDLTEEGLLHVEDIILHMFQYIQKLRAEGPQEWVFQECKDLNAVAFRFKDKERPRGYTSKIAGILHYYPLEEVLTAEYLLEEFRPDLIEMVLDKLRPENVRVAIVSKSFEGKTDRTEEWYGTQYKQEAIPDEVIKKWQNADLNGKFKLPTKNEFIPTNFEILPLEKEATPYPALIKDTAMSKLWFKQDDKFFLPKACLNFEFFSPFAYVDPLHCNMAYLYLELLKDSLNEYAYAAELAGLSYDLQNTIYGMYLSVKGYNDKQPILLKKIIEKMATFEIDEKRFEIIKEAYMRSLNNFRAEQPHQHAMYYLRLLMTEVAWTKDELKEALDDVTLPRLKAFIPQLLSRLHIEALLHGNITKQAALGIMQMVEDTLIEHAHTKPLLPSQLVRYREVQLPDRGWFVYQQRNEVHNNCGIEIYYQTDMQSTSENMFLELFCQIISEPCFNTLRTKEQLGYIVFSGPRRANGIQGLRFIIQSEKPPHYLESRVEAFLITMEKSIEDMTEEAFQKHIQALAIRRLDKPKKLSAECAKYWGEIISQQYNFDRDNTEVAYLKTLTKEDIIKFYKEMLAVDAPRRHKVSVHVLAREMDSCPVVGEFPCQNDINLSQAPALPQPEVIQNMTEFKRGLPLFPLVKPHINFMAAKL
Each line names hits and unclear results; the compound was inactive in the other large screens; ! = not confirmed by another sample. Shown is part of a subset that was picked to be rich in hits.

CS(=O)(=O)N1[C@H](CO)[C@@H](c2ccc(-c3ccccc3F)cc2)[C@@H]1C#N	IDE exosite inh -3.1
O=C1CN(Cc2ccccc2)C[C@@H]2[C@H](c3ccc(-c4ccccc4F)cc3)[C@H](CO)N12	none
COc1ccc(-c2ccc(C3[C@H]4CNC[C@@H]3N4Cc3nccs3)cc2)cc1 (some centres not stated)	none
CO[C@H]1CC[C@H]2CCN(C)C(=O)[C@@H](C)N(C)C(=O)c3cccc(C#N)c3OC[C@@H]1O2	none
O=C(NC[C@H]1N[C@H](CO)[C@@H]1c1ccc(-c2ccccc2F)cc1)c1ccccc1	IDE exosite inh -10
C/C=C/c1ccc([C@@H]2[C@@H](C#N)N(c3ncc(CC)s3)[C@H]2CO)cc1	none
O=C(c1ccccc1F)N1CC(=O)N2[C@@H](CO)[C@H](c3ccc(-c4ccccc4)cc3)[C@@H]2C1	none
C[C@@H]1CNC(=O)[C@H](Cc2ccc(C(F)(F)F)cc2)CCn2nncc2COC1	none
OC[C@H]1[C@H](c2ccc(-c3ccc(F)cc3)cc2)[C@@H]2CN(Cc3ccncc3)CCCCN12	none
C[C@H]1CN([C@@H](C)CO)C(=O)CCCn2nncc2CO[C@@H]1CN(C)Cc1ccccc1C(=O)O	none
CO[C@H]1CN(C)C(=O)c2ccc(NC(=O)C3CC3)cc2OC[C@H](C)N(C(C)=O)C[C@@H]1C	none
N#C[C@@H]1[C@@H](c2ccccc2-c2ccccc2F)[C@H](CO)N1C(=O)C1CCC1	none
O=C(c1ccccc1)N1CC(=O)N2[C@H](CO)[C@H](c3ccc(/C=C/c4ccccc4)cc3)[C@@H]2C1	none
Cc1ccccc1-c1ccccc1[C@H]1[C@@H](CO)N(C(=O)c2ccccc2)[C@H]1C#N	none
Cc1cccc(-c2ccc([C@H]3[C@@H](CO)N4CCCCN(C(=O)c5ccncc5)C[C@@H]34)cc2)c1	none
CNC[C@@H]1OCCCC[C@H](C)Oc2ccc(NC(=O)Nc3ccc(OC)cc3)cc2C(=O)N([C@H](C)CO)C[C@H]1C	none
O=C(C[C@H]1CC[C@H]2[C@@H](COC[C@@H](O)CN2S(=O)(=O)c2cccc(Cl)c2)O1)NC1Cc2ccccc2C1	none
CCC(=O)N1CC(=O)N2[C@@H](CO)[C@@H](c3ccc(C#Cc4cccc(OC)c4)cc3)[C@@H]2C1	IDE exosite inh -11
O=C(Cc1ccccn1)N1CC2(C1)[C@H](c1ccccc1)[C@@H](CO)N2C(=O)c1ccncc1	IDE exosite inh -3.7
C/C=C/c1ccccc1[C@@H]1[C@@H](C#N)N(C(C)=O)[C@H]1CO	none
CCS(=O)(=O)N(C)C[C@@H]1N[C@H](CO)[C@@H]1c1ccc(-c2ccccc2F)cc1	none
COc1ccccc1CN1C[C@@H]2N[C@H](C1)C2c1ccc(-c2cccc(C#N)c2)cc1 (some centres not stated)	IDE exosite inh -3.98!
COc1ccccc1-c1ccc([C@H]2[C@@H](CO)N3CCCCN(C(=O)CN4CCOCC4)C[C@@H]23)cc1	none
O=C(CC1CC1)N1CC(=O)N2[C@H](CO)[C@@H](c3ccc(/C=C/c4ccccc4)cc3)[C@H]2C1	IDE exosite inh -3.3
N#C[C@H]1N[C@H](CO)[C@@H]1c1ccc(C2=CCCCC2)cc1	none
O=C(c1ccccc1)N1CC(=O)N2[C@@H](CO)[C@@H](c3ccc(C#Cc4ccccc4)cc3)[C@@H]2C1	IDE exosite inh -9.1
COc1ccccc1C#Cc1ccc([C@@H]2[C@H](CO)N3CCCCN(S(C)(=O)=O)C[C@@H]23)cc1	IDE exosite inh -18
CC(C)CC#Cc1ccc([C@H]2[C@H]3CN(C(=O)NC(C)C)CC(=O)N3[C@H]2CO)cc1	none
O=C(C1CCC1)N1CC(=O)N2[C@H](CO)[C@H](c3ccc(C#Cc4cccc(F)c4)cc3)[C@@H]2C1	none
C[C@@H]1CN([C@@H](C)CO)C(=O)c2ccccc2-c2ccccc2CO[C@H]1CN(C)S(=O)(=O)c1cccs1	none
N#C[C@@H]1[C@H](c2ccccc2)[C@@H](CO)N1C(=O)CN1CCOCC1	none
CN(C)C(=O)c1cccc(-c2ccc([C@H]3[C@@H](CO)N4CCCCN(C(=O)C5CCC5)C[C@@H]34)cc2)c1	none
COc1cccc(NC(=O)Nc2ccc3c(c2)C(=O)N(C)C[C@@H](OC)[C@H](C)CN[C@H](C)CO3)c1	none
N#C[C@H]1N[C@H](CO)[C@@H]1c1ccc(-c2ccccc2F)cc1	IDE exosite inh -4.4
O=S(=O)(c1cccs1)N1CCCCN2[C@@H](CO)[C@@H](c3ccc(/C=C/c4ccccc4)cc3)[C@@H]2C1	IDE exosite inh -3.2
O=C(c1cnccn1)N1CC(=O)N2[C@H](CO)[C@H](c3ccc(-c4ccc(F)cc4)cc3)[C@H]2C1	none
CC(C)CC#Cc1ccc([C@@H]2[C@H](CO)N3C(=O)CN(C(=O)c4ccccn4)C[C@@H]23)cc1	none
C/C=C/c1ccc([C@H]2[C@@H](CO)N3C(=O)CN(C(=O)NC4CCCCC4)C[C@@H]23)cc1	none
